ABHD5 PLIN5 PPI = blocks binding of human ABHD5 to perilipin-5; Q00G26+Q8WTS1; Split G. princeps luciferase complementation, luminescence, 4 h; inhibition, % at 4 µM; 360,000 compounds, 0.78% hits;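 active = inhibition above the mean inhibition across every tested compound plus 3 SD, cut at about 22% in these data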;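 also: 0% = DMSO only wells and the 100% control is not disclosed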
TLR9-MyD88 inh = inhibitors of human TLR9-MyD88 binding; inhibition, % at 4.98 µM; 340,000 compounds, 0.21% hits; Q9NR96+Q99836; CHO BLA complementation TLR9-MyD88, CCF4 FRET ratio;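 active = inhibition above the mean over all tested compounds plus 3 SD, cut at about 21% in these data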;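 also: 0% = DMSO only wells and 100% = clavulanate BLA inhibitor control wells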
m5-HT2A agonist = activates the mouse 5-HT2A serotonin receptor; P35363; CHO-K1 mHTR2A beta-arrestin complementation, luminescence; percent of 30 µM serotonin response; 360,000 compounds, 0.66% hits; activation, % at 7.6 µM;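 active = activation above a run cutoff, the mean activation of all tested compounds plus 3 SD, cut at about 14% in these data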;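 also: 0% = plate median of compound wells and 100% = 30 µM serotonin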
Target sequence (P35363 whole entry, looked up): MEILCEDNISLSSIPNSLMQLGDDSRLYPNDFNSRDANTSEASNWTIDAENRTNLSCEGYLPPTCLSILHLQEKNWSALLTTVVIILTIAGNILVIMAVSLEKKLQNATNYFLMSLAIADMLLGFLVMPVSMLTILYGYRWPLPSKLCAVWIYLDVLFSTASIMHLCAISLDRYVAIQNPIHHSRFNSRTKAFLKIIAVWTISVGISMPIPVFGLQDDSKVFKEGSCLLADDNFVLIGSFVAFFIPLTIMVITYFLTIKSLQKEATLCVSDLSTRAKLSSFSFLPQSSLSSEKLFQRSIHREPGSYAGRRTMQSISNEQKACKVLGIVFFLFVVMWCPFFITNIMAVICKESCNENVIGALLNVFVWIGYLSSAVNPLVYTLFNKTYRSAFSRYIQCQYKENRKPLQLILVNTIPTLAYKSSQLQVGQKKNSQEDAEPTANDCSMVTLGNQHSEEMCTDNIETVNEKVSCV
NOD2-RIPK2 inh = NOD2-RIPK2 protein interaction inhibition; O43353; CHO BLA complementation NOD2-RIPK2, CCF4 ratio; inhibition, % at 4.98 µM; 360,000 compounds, 0.38% hits; in the data active = inhibition above about 21%;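 also: 0% = vehicle only and 100% = reference blocker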
TLR4 MyD88 comp = blocks binding of human TLR4 to MyD88. O00206+Q99836. HeLa CL3-4 TLR4/MyD88 BLA complementation, FRET ratio. inhibition, % at 8.4 µM. 200,000 compounds, 0.18% hits. AID 861; in the data active = inhibition above about 25%;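 also: 0% = vehicle and 100% = reference inhibitor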
CRFR2-BP antag = CRF-BP/CRF-R2 complex antagonism. inhibition, % at 11.8 µM. HEK293 CRF-R2/CRF-BP, CRF-induced calcium fluorescence. AID 588475. 350,000 compounds, 0.59% hits;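 active = inhibition of the ligand-induced calcium signal above about 50% at the single tested concentration, limit read from the data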
Numbers without * were called inactive; . = no result given. An excerpt weighted towards active compounds, which were near 2.4% of everything screened.

SMILES	ABHD5 PLIN5 PPI	TLR9-MyD88 inh	m5-HT2A agonist	NOD2-RIPK2 inh	TLR4 MyD88 comp	CRFR2-BP antag
CC1(C(=O)NS(=O)(=O)Cc2ccccc2C(F)(F)F)CCN1C(=O)Cc1cccs1 (stereo not drawn)	-7	.	4	-10	.	.
Cc1cc(C)cc(NC(=O)Cn2nnc(C(=O)NCc3ccc(F)cc3)c2N)c1	10	0	-2	-6	.	76*
OC[C@@H]1CN(Cc2cccc(C(F)(F)F)c2)C[C@H](n2cnc3c(NCc4ccncc4)ncnc32)O1	-3	.	0	2	.	.
COC(=O)[C@@]12C[C@@H](CC(=O)NCc3ccc(C)o3)C(=O)N(Cc3ccc4c(c3)OCO4)C1=CCC(C)(C)C2	10	.	-4	5	.	.
CCNc1ccc(Br)cc(C(=O)/C=C/c2c(Cl)cccc2Cl)c1=O	44*	9	-4	8	-5	1
O=C(Nc1ccc(Cl)c(Cl)c1)Nc1ccccc1C(=O)O	-2	2	0	0	-10	59*
COC(=O)C1=C(C)N(Cc2ccccc2)C(=O)N[C@H]1CCc1ccccc1	5	-1	5	-1	.	82*
O=C(O)C1=CCC=CC1C(=O)O (stereo not drawn)	2	2	8	-5	.	12
Fc1ccc(Br)cc1C1C=C(c2cccnc2)Nc2ncnn21 (stereo not drawn)	2	24*	6	49*	-6	-14
COC(=O)c1cnc(NC(=O)C2(C)CCN2C(=O)C(C)C)s1 (stereo not drawn)	1	.	-5	2	.	.
CC[C@@]1(C(=O)OC)N[C@H](CN(C)C(=O)c2ccc(C(C)(C)C)cc2)[C@@H]2C(=O)N(Cc3ccccc3)C(=O)[C@@H]21	7	-1	4	-2	.	2
Cc1ccc(S(=O)(=O)NCc2ccccc2Br)cc1	0	.	-1	-6	.	.
O=C1NC(=S)S/C1=C\c1cccc([N+](=O)[O-])c1	-4	-3	3	-1	.	55*
CCN(CC)c1ccc(/C=N/n2c(-c3ccccc3Br)n[nH]c2=S)cc1	-10	-3	8	5	.	-11
NC(=S)N/N=C/c1ccc(-c2ccc(SC(F)F)cc2)o1	-13	-1	2	3	.	58*
OC(c1cccc(Cl)c1)c1ncc(-c2cccc3ccccc23)[nH]1 (stereo not drawn)	-5	.	1	6	.	.
COc1ccc(S(=O)(=O)N2CCC(C(=O)N[C@@H](C)C(=O)NCc3cccnc3)CC2)cc1	-5	-7	-4	0	.	7
Cc1csc(=Nc2ccccc2)n1Cc1ccco1	2	3	1	-8	-6	53*
CC(C(=O)O)n1ncc2ccccc2c1=O (stereo not drawn)	4	4	9	2	.	15
O=C(CN1C(=O)NC2(CCCC2)C1=O)c1ccc(Cl)s1	10	3	-2	1	.	54*
CN(C)c1ncnc2c1NC1=C(S2)C(=NCCCC(=O)O)CC(C)(C)C1	-11	8	4	8	-3	52*
O=C(NCc1csc(-c2cccs2)n1)c1ccccc1	4	9	3	-12	.	77*
Cc1cc2nc3c(=O)n(CCc4ccccc4)c(=O)[nH]c3nc2cc1N	-26	5	-3	12	.	-98
COC(=O)CSC1=C(C#N)C(c2ccc(Cl)cc2)C(C(=O)OC)C(=O)N1 (stereo not drawn)	0	0	2	-9	-1	58*
c1csc(-c2ccc3nncn3c2)c1	9	.	0	-1	.	.
SMILES	ABHD5 PLIN5 PPI	TLR9-MyD88 inh	m5-HT2A agonist	NOD2-RIPK2 inh	TLR4 MyD88 comp	CRFR2-BP antag
CN(C)c1cccc(C(=O)OCC(=O)Nc2ccccc2Sc2ccccc2)c1	-8	3	-3	1	-7	62*
COc1ccc(C(=O)Nc2nc3ccccc3s2)cc1	-4	2	-2	-5	.	-13
O=C(Nc1nc2c(F)cccc2s1)C1CC1	5	-1	1	1	.	-9
Cc1ccc(C(=O)N(Cc2sccc2C)C2CCS(=O)(=O)C2)cc1 (stereo not drawn)	-6	-10	-10	3	.	50*
Cc1ccc(S(=O)(=O)NC(=O)C2(C)CCN2C(=O)C2(c3ccc(Cl)cc3)CCC2)nc1 (stereo not drawn)	-6	.	-2	0	.	.
CCCCN(C)C(=O)c1ccc(Nc2nc(C(N)COCc3ccccc3)cs2)nc1 (stereo not drawn)	-1	.	1	-2	.	.
O=C(C(c1ccccc1)c1ccccc1)N1CCN(CCN2C(=O)c3cccc4cccc(c34)C2=O)CC1	4	5	2	9	-5	52*
COc1ccc(OC)c(S(=O)(=O)N2CCC(C(=O)Nc3cccc(C)c3C)CC2)c1	1	2	-4	-10	-4	-13
COc1cccc(CN2CCN(C(=O)c3cccs3)CC2)c1OC	-2	7	7	-4	5	1
O=C(c1ccc2snnc2c1)N1CCN(c2ccccn2)CC1	-2	-6	-2	-1	0	79*
CN(C)c1ccc(/C(=N\O)c2ccccc2)cc1	1	-1	-5	-4	-1	61*
COc1ccc2[nH]c3c(c2c1)CCN1C(=O)C(CC(=O)NCCc2ccccn2)C[C@H](C(=O)N(C(C)C)C(C)C)[C@@]31C (stereo partly drawn)	3	-4	7	-17	.	70*
CCN(CC(=O)Nc1ccc(NC(C)=O)cc1)C(=O)c1ccc(=O)n(C)n1	11	13	0	3	.	98*
COCCN1CCC(CO)C1 (stereo not drawn)	-6	-13	-1	-15	.	62*
CC1CCC2=NN(C(=O)c3ccco3)C(O)(C(F)(F)F)C2C1 (stereo not drawn)	2	-2	-1	-5	2	67*
CNCc1ccccc1Sc1ccc(O)c(O)c1	23*	-6	2	6	-20	1
COc1ccc(CCNC(=O)c2cc(=O)n(C)c(=O)n2C)cc1OC	-5	0	-1	-5	-2	8
CN(C(=O)c1cccc(NC(=O)Cc2ccc(NC(=O)C3CCCN(C(=O)CCc4ccccc4)C3)cc2)c1)C1CCCCC1 (stereo not drawn)	11	-12	-2	-5	.	67*
O=C1NC[C@H](CCCCN2CCN(CCc3ccccc3)C(=O)C2=O)N(Cc2ccccc2)C1=O	2	.	-1	-6	.	.
CC(C)(C)NC(=O)C(c1ccc(O)cc1)N(Cc1ccc2c(c1)OCO2)C(=O)CCl (stereo not drawn)	-10	-2	2	-8	.	80*
Cc1c(C(=O)NCC2CCCO2)sc2nc(-c3ccc(F)cc3)cn12 (stereo not drawn)	2	-1	-1	7	-1	56*
CCCCNc1nc(CC)c2c(c1C#N)CCCC2	-9	3	-3	-11	-10	61*

Screening data deposited in PubChem BioAssay by several laboratories.
